Measured values taken from PubChem BioAssay (NCI).
This is part of a sample that, as a whole, favours compounds with a hit. Of some 83,000 tested, about 20% had one in any assay.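 Assay: single dose, 48 h. Readout: percent growth (0 = no net growth; negative = cell death). Active: <10.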 Unmarked numbers belong to inactive results. Active and inactive are the calls of the source.

Tests used:
Experiment in all cases: NCI-60 one-dose screen, 48 h (100 = growth as untreated, 0 = no growth, -100 = all killed)
SK-MEL-2 melanoma = conditions: 10 µM unless noted
EKVX NSCLC = conditions: 10 µM unless noted
SN12C renal = conditions: 10 µM unless noted
UO-31 renal = conditions: 10 µM unless noted
TK-10 renal = conditions: 10 µM unless noted
A498 renal = conditions: 10 µM unless noted
CCRF-CEM leukemia = conditions: 10 µM unless noted
CAKI-1 renal = conditions: 10 µM
MOLT-4 leukemia = conditions: 10 µM unless noted

Nc1c(C(=O)O)[nH]c(=O)[nH]c1=O
growth (SK-MEL-2 melanoma): 99.5%
growth (EKVX NSCLC): 105%
growth (SN12C renal): 98.3%
growth (UO-31 renal): 94.2%
growth (TK-10 renal): 103%
growth (A498 renal): 106%
growth (CCRF-CEM leukemia): 90.3%

COc1ccc(C[C@H](N)C(=O)N[C@@H]2[C@@H](CO)OC(n3cnc4c(N(C)C)ncnc43)[C@@H]2O)cc1 (some centres undefined)
growth (SK-MEL-2 melanoma): -74.4% (active)
growth (EKVX NSCLC): -47.2% (active)
growth (SN12C renal): -13.3% (active)
growth (UO-31 renal): 16.2%
growth (TK-10 renal): -75.7% (active)
growth (CAKI-1 renal): 42.8%
growth (A498 renal): -65.6% (active)
growth (CCRF-CEM leukemia): -3.9% (active)
growth (MOLT-4 leukemia): -22.3% (active)

COc1ccc(/C=C/C(=O)c2ccc(Oc3ncnc4ccccc34)cc2)cc1OC
growth (SK-MEL-2 melanoma): 89.8%
growth (EKVX NSCLC): 77.7%
growth (SN12C renal): 79%
growth (UO-31 renal): 51.1%
growth (TK-10 renal): 96.6%
growth (A498 renal): 98.9%
growth (CCRF-CEM leukemia): 46.4%

O=C(/C=C/c1ccccc1)Oc1ccc(/C=C/c2cc(OC(=O)/C=C/c3ccccc3)cc(OC(=O)/C=C/c3ccccc3)c2)cc1
growth (SK-MEL-2 melanoma): 105%
growth (EKVX NSCLC): 99.1%
growth (SN12C renal): 106%
growth (UO-31 renal): 82.9%
growth (TK-10 renal): 87%
growth (A498 renal): 91.3%
growth (CCRF-CEM leukemia): 91.1%

C=CC(C)(O)CCC1C(=C)CCC2C(C)(C)CCCC12C (centres undefined)
growth (SK-MEL-2 melanoma): 92.2%
growth (EKVX NSCLC): 96.7%
growth (SN12C renal): 108%
growth (UO-31 renal): 90.3%
growth (TK-10 renal): 83.3%
growth (A498 renal): 106%
growth (CCRF-CEM leukemia): 124%

CCc1cccc(C)c1NC(=O)c1sc2nc3c(cc2c1N)CCCCC3
growth (SK-MEL-2 melanoma): 38.9%
growth (EKVX NSCLC): 45.7%
growth (SN12C renal): 41.1%
growth (UO-31 renal): 51%
growth (TK-10 renal): 66.7%
growth (A498 renal): 8.2% (active)
growth (CCRF-CEM leukemia): 16.6%
growth (MOLT-4 leukemia): 26.7%

COc1cc(Br)c(-c2nc(-c3ccccc3)c(-c3ccccc3)n2Cc2ccccc2)cc1OC
growth (SK-MEL-2 melanoma): 44.8%
growth (EKVX NSCLC): 47.9%
growth (SN12C renal): 66.5%
growth (UO-31 renal): 30.4%
growth (TK-10 renal): 62.3%
growth (A498 renal): 73.8%
growth (CCRF-CEM leukemia): 54.3%
growth (MOLT-4 leukemia): 23.4%

CN(C)CCCOc1c(Br)cc(/C=C/C(=O)N(C)CCc2cc(Br)c(OCCCN(C)C)c(Br)c2)cc1Br
growth (SK-MEL-2 melanoma): 89.3%
growth (EKVX NSCLC): 78.7%
growth (SN12C renal): 72.8%
growth (UO-31 renal): 65.7%
growth (TK-10 renal): 106%
growth (A498 renal): 60.5%
growth (CCRF-CEM leukemia): 4.13% (active)
growth (MOLT-4 leukemia): -1.09% (active)

Cc1cccc(CC(=O)c2ccccc2)n1
growth (SK-MEL-2 melanoma): 96.7%
growth (EKVX NSCLC): 79.2%
growth (SN12C renal): 94.5%
growth (UO-31 renal): 81.5%
growth (TK-10 renal): 95.6%
growth (A498 renal): 74.3%
growth (CCRF-CEM leukemia): 71.8%
growth (MOLT-4 leukemia): 90.5%

FC(F)(F)c1cccc([Si](F)(c2cccc(C(F)(F)F)c2)c2cccc(C(F)(F)F)c2)c1
growth (SK-MEL-2 melanoma): 87.6%
growth (EKVX NSCLC): 66.1%
growth (SN12C renal): 74%
growth (UO-31 renal): 49%
growth (TK-10 renal): 73.9%
growth (A498 renal): 90.4%
growth (CCRF-CEM leukemia): 65.5%
growth (MOLT-4 leukemia): 61.6%

CC(C)(CCN=C(N)Nc1ccccn1)c1ccc(C(F)(F)F)cc1
growth (SK-MEL-2 melanoma): 38.5%
growth (EKVX NSCLC): 21.6%
growth (SN12C renal): 23.9%
growth (UO-31 renal): 14.4%
growth (TK-10 renal): 37%
growth (A498 renal): 57.2%
growth (CCRF-CEM leukemia): 7.26% (active)
growth (MOLT-4 leukemia): -15.6% (active)

COc1cc([C@@H]2c3cc4c(cc3C(OC3O[C@@H]5COC(C)O[C@H]5[C@H](O)[C@H]3O)C3COC(=O)[C@@H]32)OCO4)cc(OC)c1O (some centres undefined)
growth (SK-MEL-2 melanoma): 74.6%
growth (EKVX NSCLC): 57.8%
growth (SN12C renal): 13%
growth (UO-31 renal): 64.3%
growth (TK-10 renal): 72.5%
growth (CAKI-1 renal): 9.12% (active)
growth (A498 renal): 36.2%
growth (CCRF-CEM leukemia): 6.56% (active)
growth (MOLT-4 leukemia): 2.96% (active)

COc1ccc(-c2ccc(NC(=O)Nc3ccc(Cl)c(C(F)(F)F)c3)c(C)n2)cc1
growth (SK-MEL-2 melanoma): 62.1%
growth (EKVX NSCLC): 49.2%
growth (SN12C renal): 57.4%
growth (UO-31 renal): 39.3%
growth (TK-10 renal): 65.9%
growth (A498 renal): 57.7%
growth (CCRF-CEM leukemia): 29.9%
growth (MOLT-4 leukemia): 24.6%

CCCCCC/C=N/Nc1ccc([N+](=O)[O-])cn1
growth (SK-MEL-2 melanoma): 89.6%
growth (EKVX NSCLC): 101%
growth (SN12C renal): 110%
growth (UO-31 renal): 84.6%
growth (TK-10 renal): 94.8%
growth (A498 renal): 103%
growth (CCRF-CEM leukemia): 100%
growth (MOLT-4 leukemia): 103%

COc1ccc(/C=C/C(=O)c2ccc(-n3cc(CN4CCN(c5cc6c(cc5F)c(=O)c(C(=O)O)cn6C5CC5)CC4)nn3)cc2)cc1OC
growth (SK-MEL-2 melanoma): 97.4%
growth (EKVX NSCLC): 80%
growth (SN12C renal): 14.9%
growth (UO-31 renal): 43.5%
growth (TK-10 renal): 80%
growth (CAKI-1 renal): 60%
growth (A498 renal): 54.4%
growth (CCRF-CEM leukemia): 3.05% (active)
growth (MOLT-4 leukemia): 10.5%
